# Laboratory results from ChEMBL document CHEMBL3988442, “University of Dundee, Small-Polar-MMV Screening Library” (2021).
# The campaign covered roughly 66,000 compounds. About 960 (1.5%) showed an effect of 50% or more. Only a selection was taken, and strong results are over-represented in it overall.
# Tested on: Trypanosoma brucei
# Assay: Trypanosoma brucei 72 hour study
# Type: functional, organism-based
# Parameters: scale not given: in the data most compounds retested in dose-response had high values
smiles,measurement,setting,value
O=C(O)C(F)(F)F.O=C1CCCN1Cc1nnc2n1CCCN(Cc1ccco1)C2,Percent Effect,"30.3 µM, […]",-37.98%
CC(C)(C)CC(=O)NCCn1nc(C2CCNC2)c2cccnc21.Cl (stereo unspecified),Percent Effect,"30.3 µM, […]",-18.41%
COCc1noc(Cn2c(=O)[nH]c3ccccc32)n1,Percent Effect,"30 µM, 30.03 µM",-41.22%
CCN1CCOCC12CCN(C(=O)Cc1cccs1)CC2.O=C(O)C(F)(F)F,Percent Effect,"30.3 µM, […]",-18.12%
O=C(Cc1ccccc1)N1CCC2(CC1)COCCN2CC1CC1.O=C(O)C(F)(F)F,Percent Effect,"30 µM, 30.03 µM",11.75%
CCN1CCOCC12CCN(C(=O)Cc1ccccc1)CC2.O=C(O)C(F)(F)F,Percent Effect,"30 µM, 30.03 µM",60.57%
Cc1ccc2c(n1)N(Cc1cccnc1)CCN(C1CCOCC1)C2.O=C(O)C(F)(F)F.O=C(O)C(F)(F)F.O=C(O)C(F)(F)F,Percent Effect,"30 µM, 30.03 µM",-18.41%
CN(c1ncnc2ccccc12)C1CCCN(c2cccnn2)C1 (stereo unspecified),Percent Effect,"30.3 µM, […]",-20.2%
CS(=O)(=O)NCC1CCCN(C(=O)c2ccc(F)c(F)c2)C1 (stereo unspecified),Percent Effect,"30.3 µM, […]",-25.29%
FC(F)(F)c1ccccc1CCC1CCCN(Cc2cscn2)C1 (stereo unspecified),Percent Effect,"30.3 µM, […]",51.05%
CN1CCCC[C@@H]2[C@H]1[C@@H](c1ccccc1)CCN2S(=O)(=O)N1CCCC1,Percent Effect,"30.3 µM, […]",98.76%
COCCN1CCC(CNC(=O)Nc2ccc(F)c(Cl)c2)C1 (stereo unspecified),Percent Effect,"30.3 µM, […]",73.54%
Cn1nc(C(=O)NCc2cccnc2)c2c1CCS(=O)(=O)C2,Percent Effect,"30.3 µM, […]",-19.1%
CC(C)CN1CCC(NC(=O)c2ccc(F)cc2Cl)CC1,Percent Effect,"30 µM, 30.03 µM",-22.52%
N#Cc1ccc(N2CCCC3(CCN(c4cccnc4)CC3)C2)cc1.O=C(O)C(F)(F)F,Percent Effect,"30.3 µM, […]",65.08%
O=C(c1cc(-c2ccn(CC3CC3)n2)n2ccccc12)N1CCCO1,Percent Effect,"30.3 µM, […]",-0.5665%
Cc1cnn(C2CN(Cc3nnc(C4CC4)o3)C2)c1,Percent Effect,"30.3 µM, […]",93.44%
CCC(=O)N1CCN(C(=O)CCn2cc(Cl)cn2)[C@H]2CS(=O)(=O)C[C@H]21,Percent Effect,"30 µM, 30.03 µM",35.1%
CCCc1cncnc1N1CCC(NCc2ccc(O)cc2)CC1,Percent Effect,"30 µM, 30.03 µM",63.63%
COCC1CN(Cc2ccoc2)Cc2nn(C)cc21.O=C(O)C(F)(F)F (stereo unspecified),Percent Effect,"30 µM, 30.03 µM",26.18%
COCCN1CCC(CNC(=O)Nc2ccc(-c3ccccc3)cc2)C1 (stereo unspecified),Percent Effect,"30.3 µM, […]",100.6%
COC(=O)Cn1c(=O)nc2n1C(=O)N(c1cccc(Cl)c1)C2,Percent Effect,"30 µM, 30.03 µM",-8.775%
Cc1cccc(CN(Cc2ccc(C)o2)C2CC(C)(C)NC(C)(C)C2)n1.O=C(O)CC(O)(CC(=O)O)C(=O)O,Percent Effect,"30.3 µM, […]",14.76%
CC(C)Nc1cc(-c2c[nH]nc2C2CCN(C(=O)C3CCC3)C2)ccn1 (stereo unspecified),Percent Effect,"30.3 µM, […]",100.4%
CCc1cc(CN2CCCCC2c2ccc(F)cc2)on1 (stereo unspecified),Percent Effect,"30.3 µM, […]",-64.98%
Cc1oc(-c2cc(F)cc(F)c2)nc1CN1C[C@@H](C)NC[C@@H]1C,Percent Effect,"30.3 µM, […]",16.81%
Cc1nn(C)cc1CNCc1ccc(N(C)C)cc1,Percent Effect,"30.3 µM, […]",-17.42%
CO[C@@H]1CCN(c2nnc(C)s2)C[C@@H]1Cc1ccccc1.O=C(O)C(F)(F)F,Percent Effect,"30.3 µM, […]",-5.303%
CCCn1cc(-c2cc(-c3ccoc3)c(C#N)c(N)n2)c(C)n1,Percent Effect,"30 µM, 30.03 µM",-1.944%
CN(C)c1nc(N)nc(CN2CCCC2c2ccsc2)n1 (stereo unspecified),Percent Effect,"30 µM, 30.03 µM",-20.26%
O=C1CN(C(=O)c2ccc(F)cc2)CC(O)CN1Cc1cccs1 (stereo unspecified),Percent Effect,"30.3 µM, […]",5.097%
CCCNC(=O)c1nn(CC)cc1NC(=O)c1c(C)nn(C)c1C,Percent Effect,"30.3 µM, […]",45.33%
CN(Cc1ccncc1)C1COC2(CCN(Cc3ccsc3)CC2)C1.O=C(O)C(F)(F)F.O=C(O)C(F)(F)F.O=C(O)C(F)(F)F (stereo unspecified),Percent Effect,"30 µM, 30.03 µM",11.15%
CSc1sc(NC(=O)C2CCCN(C(N)=O)C2)nc1C (stereo unspecified),Percent Effect,"30 µM, 30.03 µM",-35.12%
Cc1occc1C(=O)NCC(=O)N(C)CCCOc1ccccc1,Percent Effect,"30 µM, 30.03 µM",-44.45%
Cn1cc(-c2csc(N3CCCCCC3)n2)cn1,Percent Effect,"30 µM, 30.03 µM",99.99%
COCCN1C(=O)C[C@H]2[C@H]1CCN2Cc1cccc(C#N)c1.O=C(O)C(F)(F)F,Percent Effect,"30 µM, 30.03 µM",17.08%
CN1CCCC1c1cc2cccnc2n1Cc1ccc(F)cc1.Cl (stereo unspecified),Percent Effect,"30.3 µM, […]",-6.063%
CC(C)(C)c1cc(CN2C[C@H]3CC[C@@H]2CN(Cc2cscn2)C3)n[nH]1,Percent Effect,"30 µM, 30.03 µM",14.03%
Cc1ccc(CN(Cc2ccccn2)C2CC(C)(C)NC(C)(C)C2)s1.O=C(O)CC(O)(CC(=O)O)C(=O)O,Percent Effect,"30.3 µM, […]",71.04%
CC(C)(C)c1ccc(C(=O)C2CCCN(C(=O)CNS(C)(=O)=O)C2)cc1 (stereo unspecified),Percent Effect,"30.3 µM, […]",-41.24%
CN1C[C@@H]2CC[C@H](CC1=O)N2C(=O)c1ccc(-c2ccccc2)[nH]c1=O,Percent Effect,"30.3 µM, […]",2.014%
O=C(C1CCCC1)N1CCC(c2ccnc(Nc3cnccn3)n2)C1 (stereo unspecified),Percent Effect,"30.3 µM, […]",9.82%
CSc1ccc(C(CNC(C)=O)N2CCc3sccc3C2)cc1 (stereo unspecified),Percent Effect,"30.3 µM, […]",7.525%
CN1CCC(c2n[nH]cc2-c2ccnc(N)c2)C1 (stereo unspecified),Percent Effect,"30.3 µM, […]",-5.978%
CN(Cc1ccc(N(C)C)cc1)C(=O)CSc1ccc(Br)cc1,Percent Effect,"30.3 µM, […]",12.7%
Cc1cc(C)c2cc(CNC3CCCCC3)c3nn(C)c(=O)n3c2c1,Percent Effect,"30.3 µM, […]",100.6%
CC(C)CCN(CCC(C)C)Cc1nc2c(cnn2C)c(=O)[nH]1,Percent Effect,"30.3 µM, […]",99.67%
Cn1ccnc1C(=O)NCc1cnc2n1CCN(CC1CC1)CC2.O=C(O)C(F)(F)F.O=C(O)C(F)(F)F,Percent Effect,"30.3 µM, […]",-46.77%
Cc1cc(C(F)(F)F)nn1CC(C)C(=O)Nc1cccnc1 (stereo unspecified),Percent Effect,"30.3 µM, […]",-4.531%
Cc1nn(C)c2cnn(CC(=O)NCc3ccccc3F)c12,Percent Effect,"30.3 µM, […]",-20.3%
O=C(c1cnn(-c2ccccc2F)c1)N1CCN(CCO)CC1,Percent Effect,"30 µM, 30.03 µM",1.358%
CN(C)C(=O)CN1CCC(c2c(C(N)=O)sc3ncccc23)C1 (stereo unspecified),Percent Effect,"30.3 µM, […]",-20.96%
COCCN1CCC2(CC1)CCN(Cc1ccccn1)CC2.O=C(O)C(F)(F)F.O=C(O)C(F)(F)F,Percent Effect,"30.3 µM, […]",-12.12%
CSc1ccc(-c2nc(CN3CCC(NC(C)=O)CC3)c(C)o2)cc1,Percent Effect,"30 µM, 30.03 µM",23.08%
O=C(C1CCCC1)N1CCC2(CC1)COCCN2CC1CC1.O=C(O)C(F)(F)F,Percent Effect,"30.3 µM, […]",-13.33%
CCN1CCC2(CC1)CC(NCc1ccncc1)c1ccccc1O2.O=C(O)C(F)(F)F.O=C(O)C(F)(F)F.O=C(O)C(F)(F)F (stereo unspecified),Percent Effect,"30 µM, 30.03 µM",1.43%
O=C(CN1CCC(c2ccnn2CCO)CC1)NCc1ccco1,Percent Effect,10 µM,-47.08%
O=C(O)C(F)(F)F.O=C(c1ccno1)N1CC[C@@H]2O[C@H](COCCN3CCCC3)CC[C@@H]21,Percent Effect,"30 µM, 30.03 µM",39.45%
CCCN(Cc1nc2ccccc2[nH]1)Cc1ccccc1OC,Percent Effect,"30.3 µM, […]",15.38%
CCCN(Cc1cnc2ccccc2n1)Cc1ccccc1OC,Percent Effect,"30.3 µM, […]",99.59%
CCCN(Cc1ccccn1)Cc1ccccc1OC,Percent Effect,"30.3 µM, […]",-7.297%
Cc1cccc(CN2CCn3cc(Cn4cccn4)nc3C2)n1.O=C(O)C(F)(F)F.O=C(O)C(F)(F)F.O=C(O)C(F)(F)F,Percent Effect,"30 µM, 30.03 µM",-12.32%
O=C(O)C(F)(F)F.O=C(c1cnccn1)N1CCOC2(CCCN(c3ncccc3F)C2)C1 (stereo unspecified),Percent Effect,"30.3 µM, […]",-33.25%
O=C(O)C(F)(F)F.O=C(c1ccnnc1)N1CC[C@]2(C[C@H](Oc3ncccc3F)CO2)C1,Percent Effect,"30 µM, 30.03 µM",-5.807%
COc1ccc(CNC(=O)Nc2ccc(S(=O)(=O)C(F)F)cc2)cc1,Percent Effect,"30 µM, 30.03 µM",-8.777%
CN(C)c1ccc(CNC(=O)Nc2ccc(S(=O)(=O)C(F)F)cc2)cc1,Percent Effect,"30 µM, 30.03 µM",71.22%
Cn1ccc(CNC(=O)Nc2ccc(S(=O)(=O)C(F)F)cc2)c1,Percent Effect,"30 µM, 30.03 µM",-7.299%
COCCNC(=O)CN1CCN(c2nc(C)cs2)CC1,Percent Effect,10 µM,-57.99%
CC(C)C(=O)Nc1ccc(Oc2ccc3c(c2)OCO3)nc1,Percent Effect,"30 µM, 30.03 µM",-14.33%
CCC(=O)NCCCn1c(-c2cccnc2C)cc2cccnc21.Cl,Percent Effect,"30.3 µM, […]",-13.2%
COCCN(Cc1cccs1)C(=O)c1ccc(=O)n(C)c1,Percent Effect,"30.3 µM, […]",-3.424%
CCN(Cc1cccs1)C(=O)c1ccc(=O)n(C)c1,Percent Effect,"30.3 µM, […]",-2.313%
CN(Cc1cccs1)C(=O)c1ccc(=O)n(C)c1,Percent Effect,"30.3 µM, […]",98.98%
COc1ccc(NC(=O)Cn2nc(C)c(C(C)=O)c2C)cc1,Percent Effect,"30.3 µM, […]",101.9%
CC(=O)c1c(C)nn(CC(=O)Nc2ccc(F)cc2)c1C,Percent Effect,"30.3 µM, […]",-35.96%
COc1ccc(NC(=O)Cn2nc(C)c(C)cc2=O)cc1OC,Percent Effect,"30.3 µM, […]",-10.01%
Cc1cc(=O)n(CC(=O)Nc2ccc(Cl)cc2)nc1C,Percent Effect,"30 µM, 30.03 µM",-26.52%
COc1ccc(NC(=O)Cn2nc(C)c(C)cc2=O)cc1,Percent Effect,"30 µM, 30.03 µM",-33.88%
CC(=O)c1c(C)nn(CC(=O)Nc2ccc(Br)cc2)c1C,Percent Effect,"30.3 µM, […]",101.3%
Cc1ccc(Nc2nccc(C3CCN(CC(N)=O)C3)n2)nc1 (stereo unspecified),Percent Effect,"30.3 µM, […]",-50.23%
O=C(O)C(F)(F)F.O=C(c1ccccc1)N1CCC[C@]2(C[C@@H](OCc3ccccn3)CO2)C1,Percent Effect,"30.3 µM, […]",-136.6%
O=C(C1CC1)N1CCCC1c1nnc2n1CCCCC2 (stereo unspecified),Percent Effect,"30 µM, 30.03 µM",-31.5%
CN(C)C(=O)CN1CCn2cc(Cn3cccn3)nc2C1.O=C(O)C(F)(F)F.O=C(O)C(F)(F)F,Percent Effect,"30 µM, 30.03 µM",-43.32%
CCNc1cc2c(nn1)CCN(C(=O)c1cc3cccc(C)c3o1)C2,Percent Effect,10 µM,-32.26%
same,Percent Effect,"30.3 µM, […]",29.79%
CC(C)CN1Cc2nc(N3CCCC(C)C3)ncc2C1=O (stereo unspecified),Percent Effect,"30 µM, 30.03 µM",-5.722%
Cl.Cl.O=C(CN1CCN(CC(O)C2CC2)CC1)NCc1ccccc1Cl (stereo unspecified),Percent Effect,"30.3 µM, […]",-15.94%
COc1ccc(C(=O)NCCCOC(C)c2ccccc2)c(OC)c1 (stereo unspecified),Percent Effect,"30.3 µM, […]",17.87%
OC(CNc1ncnc2c1CCNCC2)C(F)(F)F (stereo unspecified),Percent Effect,"30 µM, 30.03 µM",-18.54%
OC(CNc1nc(C2CCCC2)nc2c1CCNCC2)C(F)(F)F (stereo unspecified),Percent Effect,"30 µM, 30.03 µM",99.48%
Cc1nc2c(c(NCC(O)C(F)(F)F)n1)CCNCC2 (stereo unspecified),Percent Effect,"30 µM, 30.03 µM",-77.95%
N#Cc1cccc(CN2CCC3(CC2)CC(c2ccncc2)C(=O)N3)c1.O=C(O)C(F)(F)F.O=C(O)C(F)(F)F (stereo unspecified),Percent Effect,"30 µM, 30.03 µM",43.46%
CCOc1ncccc1NC(=O)c1cc(C)c(C)s1,Percent Effect,"30 µM, 30.03 µM",63.47%
CCOc1ncccc1NC(=O)c1cc(C)sc1C,Percent Effect,"30 µM, 30.03 µM",-36.47%
CCOc1ncccc1NC(=O)c1ccc(C)s1,Percent Effect,"30 µM, 30.03 µM",-25.8%
